# Measured values as given in PubChem BioAssay (Tox21).
# Records with an inconclusive call do not appear. Where a call stands in place of a potency, no number is given. Activity calls are given as the source filed them. Calls follow the shape of the dose curve; as a rule, active = well fitted cell-killing curve with a large enough effect in the repeat runs; inconclusive = weak or mixed curves, or effect the other way; inactive = no such curve, though single readings can be large or run the other way.
# Test: qHTS assay to identify small molecule antagonists of the progesterone receptor (PR) signaling pathway - cell viability counter screen (AID 1346798); also: nearly all actives have a fitted effect of over 50% in size
# Conditions: PR-UAS-bla HEK293T viability, CellTiter-Glo luminescence, 16 h; series mostly up to 92.4 µM
# Text: National Center for Advancing Translational Sciences [NCATS]
# NIH Chemical Genomics Center [NCGC]
# U.S. Environmental Protection Agency [EPA]
# National Institutes of Environmental Health Sciences [NIEHS]
# National Toxicology Program [NTP]
# U.S. Food and Drug Administration [FDA]
# Progesterone receptor (PR), a nuclear hormone receptor, plays an important role in development, metabolic homeostasis and reproduction. It is activated by the steroid hormone progesterone. Endocrine disrupting chemicals (EDCs) and their interactions with steroid hormone receptors like PR causes disruption of normal endocrine function. To identify the compounds that inhibit PR signaling, a PR-UAS-bla GripTite cell line i.e. PR-UAS-bla HEK293T (Invitrogen, Carlsbad, CA, USA) containing a beta-lactamase reporter gene under the control of an UAS response element was used to screen Tox21 10K compound library. The cytotoxicity of the Tox21 compound library against the PR-bla cell line was tested in parallel by measuring the cell viability using CellTiter-Glo assay in the same wells.
# Tox21 Assay Protocol Summary:
# PR-UAS-bla HEK293T cells were dispensed at 3,000 cells/4 uL of assay medium containing 2% charcoal stripped FBS per well into black wall/clear-bottom 1536-well plates using a Multidrop Combi (ThermoFisher Scientific, Waltham, MA) dispenser. After the assay plates were incubated at a 37C and 5% CO2 for 4 hr, 23 nL of compounds dissolved in DMSO, positive controls or DMSO only was transferred to the assay plate by a Pintool station (Kalypsys, San Diego, CA), followed by addition of 1 uL of R5020 in assay medium using a Flying Reagent Dispenser (FRD, Aurora Discovery, San Diego, CA). The plates were incubated at 37C and 5% CO2 for 16 hr. Then 1 uL of LiveBLAzer B/G FRET substrate was added using a Flying Reagent Dispenser, the plates were incubated at room temperature for 2 hours, and fluorescence intensity was measured by an Envision plate reader (PerkinElmer, Shelton, CT). For cell viability readout that measures cytotoxicity, 4 uL/well of CellTiter-Glo reagent was added into the assay plates using a FRD. After 30 min incubation at room temperature, the luminescence intensity in the plates was measured using a ViewLux (PerkinElmer) plate reader.
row,Compound,Potency
1,Clc1cccc(Cl)c1Cl,inactive
2,COP(N)(=O)SC (stereo not given),inactive
3,CC(C)(C)OOC(C)(C)C,inactive
4,CCCCCCCCCl,inactive
5,CN=C=S,inactive
6,C#CC(C)(C)NC(=O)c1cc(Cl)cc(Cl)c1,inactive
7,O=[N+]([O-])c1ccccc1,inactive
8,OC(O)C(Cl)(Cl)Cl,inactive
9,NCC(O)c1ccc(O)cc1 (stereo not given),inactive
10,CC(C)(C)OOC(=O)c1ccccc1,inactive
11,Cc1cc(Cl)ccc1O,inactive
12,CCC[CH2][Sn]([Cl])([Cl])[Cl],inactive
13,CC(C)=C[C@@H]1[C@@H](C(=O)OCc2coc(Cc3ccccc3)c2)C1(C)C,inactive
14,O=Cc1cccc(Oc2ccccc2)c1,inactive
15,CC(Br)C(=O)O (stereo not given),inactive
16,COc1ccc2c3c1O[C@H]1[C@@H](O)C=C[C@H]4[C@@H](C2)N(C)CC[C@@]341,inactive
17,[O-][Cl+2]([O-])O,inactive
18,CCOC(=O)c1ccccc1C(=O)OCC,inactive
19,CCOP(=S)(OCC)Oc1cnc2ccccc2n1,inactive
20,CC(C)NC(=O)N1CC(=O)N(c2cc(Cl)cc(Cl)c2)C1=O,inactive

row,Compound,Potency
1,CC(C)OC(=O)Nc1ccccc1,inactive
2,C=C(C)CCl,inactive
3,CCN(CC)CCO,inactive
4,CC(Oc1ccc(Cl)cc1Cl)C(=O)O (stereo not given),inactive
5,ClCCBr,inactive
6,Cc1[nH]c(=O)n(C(C)(C)C)c(=O)c1Cl,inactive
7,[N-]=[N+]=[N-],inactive
8,C=CCO,inactive
9,COC(=O)NS(=O)(=O)c1ccc(N)cc1,inactive
10,COC(=O)NC(=S)Nc1ccccc1NC(=S)NC(=O)OC,inactive
11,CC(C#N)CCC#N (stereo not given),inactive
12,CN(C)CCO,inactive
13,CN(C)N=O,inactive
14,C1CC2OC2CC1C1CO1 (stereo not given),inactive
15,CC1C=[C-]C=C1.[C-]#[O+].[C-]#[O+].[C-]#[O+].[Mn],inactive
16,O=NN1CCCCCCC1,inactive
17,CCOP(OCC)OCC,inactive
18,Cc1ccc(N)cc1Cl,inactive
19,CCc1cccc(C)c1N(C(=O)CCl)C(C)COC (stereo not given),inactive
20,Nc1c(Cl)c(Cl)nc(C(=O)O)c1Cl,inactive
